# A selection: hits, their analogues and other compounds. The true share with any hit is near 11%.
# PNC assembly inh: High Content Assay for Compounds that inhibit the Assembly of the Perinucleolar Compartment. PC3M PTB-GFP, PNC prevalence imaging, 16 h; active compounds read low. activity change (PNC), negative = inhibition, % at 10 µM. hit rate 3.1% among 140,000. AID 2417, 2010;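 active means readout at or below -70, meaning at least 70% loss of cells showing the perinucleolar compartment, a nuclear body marking cancer cells; inconclusive means readout between -30 and a set limit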;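 further: plate controls were DMSO wells for no effect and camptothecin positive control wells for full effect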
#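 Compounds are pinned in duplicate onto adhered PC3M cells stably expressing GFP-tagged PTB and incubated 16 h at 37 C. Cells are then fixed, nuclei stained with Hoechst, and PNC-positive cells counted.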
# IMPase Li inh: qHTS Assay for Identifying the Cell-Membrane Permeable IMPase Inhibitors: Potentiation with Lithium. hit rate 0.35% among 210,000. Potency, µM (titrated, usually from 59.4 µM), for the others: at the highest dose activity, negative = IMPase inhibition, most hits filed as inhibitors. CHO-M1 cells, IP1 TR-FRET (IP-One), carbachol + lithium; active means well fitted inhibition curve with a large enough effect; inconclusive means small, poorly fitted or top-dose-only effect; inactive means no such curve, though single readings can be large or run the other way;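 further: IP1 builds up when IMPase is blocked and the TR-FRET signal falls; potency means the concentration at half of the fitted maximal effect; plate controls were basal vehicle for no effect and high inhibitor control for full effect; nearly all actives have a fitted effect of over 50% in size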
#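 Test compounds were applied to CHO-M1 cells previously cultured for 16–30 h at 2000 per well. A small lithium amount accompanied them; after 30 min at 37C, IP1 was quantified by TR-FRET.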
# IMPase inh: qHTS Assay for Identifying the Cell-Membrane Permeable IMPase Inhibitors; 120,000 tested, under 10 active; AID 901, 2007; inhibition (IP1 accumulation), % at 46.1 µM; CHO-M1 cells, IP1 accumulation, HTRF TR-FRET ratio; Inositol monophosphatase 1 (Rattus norvegicus), P97697; active means well fitted curve in the direction sought with a large enough effect in the signal ratio, not every such curve was filed as active; inconclusive means small, poorly fitted or top-dose-only effect, or a change in a side signal; inactive means no such curve, though single readings can be large or run the other way; the % refers to the signal ratio;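 further: cells stimulated with carbachol in lithium chloride buffer; plate controls were DMSO basal wells for no effect and reference inhibitor wells for full effect; higher means more IMPase inhibition seen as more IP1 and lower FRET ratio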
#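 Elevated IP1 in lysates lowers TR-FRET signal (665/620 ratio and 620 channel reported). Cells were CHO-M1, given carbachol (50 uM as added) plus 50mM LiCl, pH 7.4, 30 min, 37C; compounds titrated up to 46 uM; AC50 by Hill equation.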
# ALDH1A1 inh: qHTS Assay for Inhibitors of Aldehyde Dehydrogenase 1 (ALDH1A1); Aldehyde dehydrogenase 1A1 (Homo sapiens), P00352; Purified ALDH1A1, NADH fluorescence, propionaldehyde substrate; Potency, µM (highest dose often 75.3 µM), for the others: at the highest dose activity, negative = inhibition, actives largely listed as inhibitors; hit rate 7.3% among 220,000; AID 1030, 2008;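 further: potency means the concentration at half of the fitted maximal effect; plate controls were no enzyme wells and a reference inhibitor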
# Target sequence (P00352 whole entry, looked up): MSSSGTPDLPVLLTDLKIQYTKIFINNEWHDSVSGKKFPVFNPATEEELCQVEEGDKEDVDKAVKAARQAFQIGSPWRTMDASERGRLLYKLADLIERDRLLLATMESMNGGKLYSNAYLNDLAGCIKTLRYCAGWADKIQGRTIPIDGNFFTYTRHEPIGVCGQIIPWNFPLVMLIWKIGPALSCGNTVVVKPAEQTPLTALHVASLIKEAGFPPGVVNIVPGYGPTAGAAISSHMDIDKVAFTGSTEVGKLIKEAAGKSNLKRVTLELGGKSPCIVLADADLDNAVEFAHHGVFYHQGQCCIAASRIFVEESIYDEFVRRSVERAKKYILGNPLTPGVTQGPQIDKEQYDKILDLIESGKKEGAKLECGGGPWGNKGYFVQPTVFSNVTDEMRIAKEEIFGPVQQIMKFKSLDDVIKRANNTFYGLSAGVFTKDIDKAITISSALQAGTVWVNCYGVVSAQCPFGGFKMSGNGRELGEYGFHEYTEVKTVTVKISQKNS
# HPGD inh: qHTS Assay for Inhibitors of HPGD (15-Hydroxyprostaglandin Dehydrogenase); 15-hydroxyprostaglandin dehydrogenase [NAD(+)] (Homo sapiens), P15428; purified HPGD, NADH fluorescence kinetic, PGE2 substrate; Potency, µM, without a hit: at the highest dose activity change, negative = inhibition, usual class: inhibitors; hit rate 4.3% among 150,000; further: potency means the concentration at half of the fitted maximal effect
# Target sequence (P15428 whole entry, looked up): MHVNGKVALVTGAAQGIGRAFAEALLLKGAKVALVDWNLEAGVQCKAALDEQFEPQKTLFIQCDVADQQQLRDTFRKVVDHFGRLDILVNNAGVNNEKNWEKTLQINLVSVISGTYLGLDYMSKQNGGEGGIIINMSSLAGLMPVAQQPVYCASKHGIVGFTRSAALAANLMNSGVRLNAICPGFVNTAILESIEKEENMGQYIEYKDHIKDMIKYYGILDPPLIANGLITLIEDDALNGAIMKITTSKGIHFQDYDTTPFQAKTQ
#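 NADH formation kinetics: reaction with 30 uM PGE2 and 1 mM NAD+ (final), 20 nM enzyme, Tris-HCl pH 8 with Tween 20, after 15 min compound preincubation at room temperature. Fluorescence change, last versus first of five reads.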
# Starred values were filed as active, the others as inactive; ? = inconclusive; · = no result shown; [ ] = remark or other dose. Unless noted, the call rests on the fitted dose curve; in most records, active means well fitted inhibition curve with a large enough effect (not every such curve was filed as active); inconclusive means small, poorly fitted or top-dose-only effect, or another doubt; inactive means no such curve, though single readings can be large or run the other way. Unless noted, on the % scale 0 is the no-effect control and ±100 the full control effect.
SMILES,PNC assembly inh,IMPase Li inh,IMPase inh,ALDH1A1 inh,HPGD inh
Cc1ccc(/C=C2/SC(=O)NC2=S)o1,·,?,·,14.1µM*,·
O=C(c1ccc(N2CCCC2=O)cc1)N1CCOCC1,-85.5*,12.2%,-2.5,18.8%,22.4µM*
COc1cc(/C=C2/SC(=S)N(CC3CCCO3)C2=O)ccc1O (configuration not stated),-16.0,12.5%,-0.8,0.141µM*,25.1µM*
CCOc1ccc(S(=O)(=O)N/N=C2/CCCC(=O)C2)cc1,?,1.9%,·,?,-6.1%
O=C(O)C1CCC(Cn2c(SCc3cc(=O)n4cc(Br)ccc4n3)nc3ccsc3c2=O)CC1 (configuration not stated),·,10µM*,·,1.7%,·
CC1=NN(c2ccc(Cl)c(C(=O)O)c2)C(=O)C1,21.7,4.7%,1.1,6.3%,-8.0%
CCOc1ccc(-c2nc(CSc3nnc(N)s3)cs2)cc1OC,-100.7*,28.8%[38.3 µM],0.6,-10.8%,-13.8%
C/C=N/NC(=O)c1cc(Br)ccc1O,?,-1.1%,-0.5,12.4%,-16.6%
C(=N\N1CCN(Cc2ccccc2)CC1)/c1cccnc1,-116.4*,1.7%,·,5.3%,-5.4%
O=C(CCS(=O)(=O)c1cccc2nonc12)N1CCN(c2ccc(F)cc2)CC1,-6.5,7.8%,0.8,?,-12.2%
NN/C(=C\[N+](=O)[O-])Nc1ccccc1,·,8.6%,·,?,·
N#Cc1cc(C(=O)c2cc(Br)ccc2O)cn(C2CC2)c1=O,-15.4,5.1%[38.3 µM],-1.2,14.1µM*,17.8µM*
Cc1cccc(-n2c(CNC(=O)c3ccc(S(=O)(=O)N(C)C)cc3)nnc2SCC(=O)Nc2ccc(F)cc2)c1,?,-9.4%,·,0.447µM*,-13.5%
CC(=O)Nc1ccc2c(c1)n(C)c(=O)n2C,31.1,3.8%[38.3 µM],4.4,3.0%,-7.6%
Cc1csc(NC(=O)c2cc([N+](=O)[O-])cc([N+](=O)[O-])c2)n1,-113.8*,-6.3%,·,4.5%,?
CCN(CC)CCNC(=O)c1ccc2c(c1)ncn2C1CCCCC1,-22.0,-14.1%[38.3 µM],3.1,-6.9%,-2.3%
COc1ccccc1CNc1cc(-c2ccoc2)ncn1,·,2.4%,·,?,·
COc1ncc2nc(-c3ccccc3)c(=O)n(-c3ccccc3)c2n1,·,7.0%,·,?,·
Cc1cc(C)c(N(C(=O)Cn2nnc3ccccc32)C(C(=O)NC(C)(C)C)c2ccsc2)c(C)c1 (configuration not stated),-6.7,6.1%,4.2,13.8%,-5.3%
COc1ccc(N(CC(=O)Nc2ccccc2F)S(=O)(=O)c2ccc(C)c([N+](=O)[O-])c2)cc1,·,4.1%,·,11.2µM*,·
O=c1cc(CN2CCN(C/C=C/c3ccccc3)CC2)c2cc(O)ccc2o1,?,7.0%[38.3 µM],8.9,31.6µM*,-14.6%
COc1cc2c(C(=O)Nc3ccc4c(c3)OCO4)cn(CC(C)C)c(=O)c2cc1OC,-14.4,27.1%[38.3 µM],8.4,?,-3.3%
CCC/C=C(\CCC)C(NS(=O)(=O)c1cccs1)c1ccc(C(=O)OC)cc1 (configuration not stated),·,-3.2%,·,-14.4%,-10.5%
O=C(O)c1cc(-c2ccc3cc4c(cc3c2)OCO4)nc2ccccc12,·,-1.2%,·,-11.4%[13.5 µM],-19.8%
CC(C)(C)C(=O)N1CCN(c2nc3ccccc3o2)CC1,·,?,·,6.1%,·
SMILES,PNC assembly inh,IMPase Li inh,IMPase inh,ALDH1A1 inh,HPGD inh
Cc1cccc(N2C(=O)/C(=C\c3ccc(OC(F)F)cc3)c3ccccc3C2=O)c1,-12.7,-0.4%,-3.5,?,10µM*
Cc1ccc(NC(=O)CN2C(=O)N/C(=C/c3ccc(C)s3)C2=O)cc1,25.4,-11.9%,-1.2,1.2%,-16.2%
O=C1c2ccccc2CC[C@H]1CNCCc1ccc(O)cc1,·,23.1%,1.6,?,-4.0%
C/C(CC1(O)C(=O)N(Cc2ccccc2)c2ccccc21)=N\O (configuration not stated),?,-13.2%[38.3 µM],26.5,1.58µM*,-16.5%
COC(=O)c1sc(=S)n(-c2cc(F)ccc2F)c1N,61.0,-7.9%[38.3 µM],8.3,25.1µM*,28.2µM*
COc1ccccc1OCc1ccc(C(=O)NC(C)(C)C)o1,-18.3,21.3%[38.3 µM],3.8,?,-11.3%
CCC(C)n1c(SC(C)C#N)nc2ccccc2c1=O (configuration not stated),21.6,6.7%[38.3 µM],9.0,?,-0.4%
C=CCSc1nc2sc3c(c2c(=O)n1CC)CCc1ccccc1-3,-4.2,6.6%[38.3 µM],-6.2,1.58µM*,2.24µM*
CSc1ccccc1-n1nnnc1SCc1ccccc1,?,40.6%[38.3 µM],12.9,7.08µM*,-30.1%
CCOC(=O)N1CCN(C(=O)c2ccccc2-c2ccccc2)CC1,10.9,9.6%,-1.7,-16.1%,1.1%
O=C(c1cccs1)N1N=C(c2ccccc2)CC1c1ccccc1 (configuration not stated),-104.8*,18.9%,5.9,-15.1%,?
COc1ccc(Cl)cc1NC(=S)N(CCCN1CCOCC1)Cc1cn(C)c2ccccc12,?,8.9%,·,-13.8%,28.2µM*
CC(=O)N1CCN(CC(=O)Nc2cccc(S(=O)(=O)N3CCCCCC3)c2)CC1,·,2.8%,·,-4.9%,·
O=C(c1nc2ccccc2s1)N1CCSCC1,?,13.4%[38.3 µM],13.4,-0.6%,8.91µM*
CC(C)c1cc(C(=O)NNC(=S)NCc2ccco2)c(O)c(C(C)C)c1,17.7,10.9%,-8.6,22.4µM*,?
O=C(Nc1ccc(F)cc1)C1CCN(c2nnnn2-c2ccccc2)CC1,-24.8,5.8%[38.3 µM],-1.1,14.1µM*,-7.7%
C=CCN1C(=O)SC(Cc2cccc(OC)c2O)C1=O (configuration not stated),·,7.1%,·,?,·
Oc1ccc(-c2csc(NCc3ccco3)n2)cc1,17.4,19.7%[38.3 µM],-0.2,?,-13.8%
Clc1ccc(CN2CCCN(Cc3ccc(Cl)cc3)C2c2cc3ccccc3c3ccccc23)cc1,·,3.5%,·,14.2%[13.5 µM],-15.3%
CCN(CC)S(=O)(=O)c1ccc2c(c1)nc(CCC(=O)Nc1ccc3c(c1)OCO3)n2C,70.8,-0.4%,·,7.94µM*,-1.0%
CC(=O)Nc1cccc(NS(=O)(=O)Cc2ccc(Cl)cc2)c1,43.2,0.6%[38.3 µM],-2.3,28.2µM*,-12.5%
O=C(O)c1c(NC(=O)c2cccc3ccccc23)sc2c1CCC2,?,-13.9%[38.3 µM],-1.9,?,15.8µM*
Cc1cc(/C=N/NC(N)=S)c(C)n1-c1ccc(Cl)cc1,84.1,13.0%,·,31.6µM*,-11.5%
CCN(CC)C(=O)N1CCn2c(nc3ccccc32)C1,25.7,-0.4%,7.7,5.7%,-4.5%
CC(C)c1[nH]nc2c1C(C1C=CCCC1)C(C#N)=C(N)O2 (configuration not stated),·,·,·,14.1µM*,·

# Screens: PubChem BioAssay, National Center for Advancing Translational Sciences (NCATS)
